Growth data for nine compounds are collected here from PubChem BioAssay (NCI).

About 83,000 compounds went through this panel and 20% of them were active in at least one assay; those are over-represented in the sample as a whole.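 Values shown are percent growth following 48 h exposure of cells in 96-well plates to a single concentration of compound; below 10 was considered active.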 Values without a mark were called inactive. Calls of active or inactive are those of the source.

Some test systems named below: BT-549 breast; MDA-MB-435 melanoma; SW-620 colon; MCF7 breast; HCT-116 colon; KM12 colon; HCC-2998 colon.
Holding throughout (assay): NCI-60 one-dose screen, 48 h (100 = growth as untreated, 0 = no growth, -100 = all killed)
Settings in all cases: 10 µM unless noted

With `CN(C)c1ccc(N=Nc2ccc3ccccc3c2)cc1`, the growth was 101% in the assay on BT-549 breast; 101% in the assay with MDA-MB-435 melanoma; 96.9% in the assay on SW-620 colon; 43.9% in the assay with MCF7 breast; 66% in the assay on HCT-116 colon; 92.8% in the assay on KM12 colon.
Take `O=C1NC(=O)C(Cc2ccccc2)(Cc2ccccc2)N1`: the growth in the assay with BT-549 breast is 90.4%; in the assay with MDA-MB-435 melanoma, 96.4%; in the assay on MCF7 breast, 96.2%; in the assay with HCT-116 colon, 90.9%; in the assay with HCC-2998 colon, 104%.
For `COc1ccc(C(=O)/C=C/c2ccccn2)c(O)c1`, the growth in the assay on BT-549 breast is 76.5%; in the assay on MDA-MB-435 melanoma, 77.3%; in the assay on SW-620 colon it was 43.4%; with MCF7 breast it was 15.9%; in the assay with HCT-116 colon, 76.5%; in the assay with HCC-2998 colon it was 93.6%. Further, the growth with KM12 colon is 51.1%.
As to `CCCc1cc2cc(-n3nc(C)c4c3CC(C)(C)CC4=O)cc(NC3CCSCC3)c2c(=O)[nH]1`, the growth with BT-549 breast was 61.5%; in the assay with MDA-MB-435 melanoma, 26.5%; in the assay with SW-620 colon, 32.4%; in the assay on MCF7 breast, 36.5%; in the assay with HCT-116 colon it was 19.8%; with HCC-2998 colon, 46.9%. Moreover, the growth in the assay with KM12 colon was 41.7%.
`O=C(N/N=C/c1ccc([N+](=O)[O-])cc1)c1ccc(Br)o1`: the growth in the assay with BT-549 breast was 109%; with MDA-MB-435 melanoma, 108%; in the assay on SW-620 colon, 104%; in the assay with MCF7 breast, 71.2%; in the assay on HCT-116 colon, 99.4%; with HCC-2998 colon, 107%. Also, the growth in the assay with KM12 colon was 126%.
For the compound `COc1cc(OC)cc(C(=O)Nc2cc(-c3cccnc3)nc(NCCCN3CCOCC3)n2)c1`, the growth in the assay on MDA-MB-435 melanoma was 102%; with SW-620 colon, 99.9%; in the assay with MCF7 breast it was 88%; in the assay with HCT-116 colon, 89.2%; with HCC-2998 colon, 123%; in the assay on KM12 colon, 104%.
For the compound `CN(C)C(=S)Sc1ccc([N+](=O)[O-])cc1[N+](=O)[O-]`, the growth in the assay on MDA-MB-435 melanoma was 44.4%; with SW-620 colon it was -63.1% (active); with MCF7 breast, 0.536% (active); in the assay with HCT-116 colon, -54.4% (active); in the assay on HCC-2998 colon, 88.9%; in the assay on KM12 colon, 49.1%.
For `C[C@@H]1C[C@H]2C(=O)O[C@@H](C)[C@H](NC(=O)[C@H](Cc3cc(F)cc(F)c3)NC(=O)Nc3ccc(Cl)cc3F)C(=O)N3C[C@H](O)C[C@H]3C(=O)N3CCN(C)C[C@H]3C(=O)N[C@@H](C)C(=O)N2C1`, the growth was 14.9% in the assay with BT-549 breast; 22.3% in the assay with MDA-MB-435 melanoma; 42% with SW-620 colon; 23% in the assay on MCF7 breast; 8.85% (active) in the assay on HCT-116 colon; 32.8% in the assay on HCC-2998 colon. The growth in the assay on KM12 colon is 41.2%.
In the case of `CCCCC1COc2cccc3c2N1C=C/C3=C\C(=O)n1ccc2ccccc21` (stereo unspecified), the growth in the assay on BT-549 breast is 89.9%; with MDA-MB-435 melanoma, -16.4% (active); in the assay on MCF7 breast it was 48.6%; in the assay with HCT-116 colon it was 58.3%; in the assay with KM12 colon, 68.2%.
